Six compounds from PubChem BioAssay can be followed below.

Calls of active or inactive are those of the source.

The nature of test [1]: small molecules captured by biotinylated probe aFSTL3 – biochemical, small-molecule microarray, fluorescence 635/667, stem cell growth factor project, primary screen (AID 1064).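 Further: measures binding of the biotinylated anti-FSTL3 antibody to printed compounds.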 The following applies: higher = more signal.
A short description of test [2]: binders from COS7 lysate, DM2A8 probe, primary screen, torsin A project, cell lysate, small-molecule microarray, fluorescence 635/667 (AID 1065). The following applies: higher = more signal, COS7 lysate expressing mutant human TOR1A.
The nature of test [3]: small molecules captured by biotinylated probe aFGF2 – biochemical, small-molecule microarray, fluorescence 635/667, stem cell growth factor project, primary screen (AID 1067).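 Further: measures binding of biotinylated aFGF2 protein to printed compounds on slides; z-score merges feature fluorescence and signal-to-noise across triplicate slides.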 The settings on record: higher = more signal.
The nature of test [4]: small molecules captured by biotinylated probe aFGF10 – biochemical, small-molecule microarray, fluorescence 635/667, stem cell growth factor project, primary screen (AID 1071).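 Further: score merges 667 nm spot intensity and signal to noise from triplicate slides.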 The settings on record: higher = more signal.
Test [5] has as its target Neurogenic locus notch homolog protein 2 (Homo sapiens) (UniProt Q04721). Briefly: small molecules binding Notch2 protein – biochemical, small-molecule microarray, 635 nm fluorescence, stem cell growth factors, primary screen (AID 1073). The following applies: higher = more signal.
The target of test [6] is Pro-neuregulin-1, membrane-bound isoform (Homo sapiens) (UniProt Q02297). The experiment in a line: small molecules binding neuregulin-1 protein – biochemical, small-molecule microarray, fluorescence 635/667, psychiatric disease protein project, primary screen (AID 1075).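 Further: score combines 667 nm spot fluorescence with signal to noise.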 The following applies: NRG1 binding, 635 nm fluorescence, higher = more signal.
Test [7] relates to Neuregulin-1 EGF-like domain. The experiment in a line: small molecules binding NRG1 EGF domain – biochemical, small-molecule microarray, 635 nm fluorescence, primary screen (AID 1081).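 Further: binding of the protein to compounds printed on small-molecule microarray slides.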 The following applies: higher = more signal.
Test [8] can be described thus: FRG1 expression reporter modulators in myotubes – cell-based, C2C12 myotubes, firefly/Renilla luciferase, luminescence, FRG1 inhibition for FSHD, primary screen (AID 1084). The settings on record: FRG1 promoter luciferase, higher = more signal, called active from +8 up or from −8 down.
Test [9] in a line: small molecules captured by biotinylated probe aFST – biochemical, small-molecule microarray, fluorescence 635/667, stem cell growth factor project, primary screen (AID 1086).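 Further: score merges 667 nm fluorescence with signal-to-noise of each printed compound spot.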 The following applies: higher = more signal.
A short description of test [10]: binders of probe aHhip on microarray, primary screen, stem cell growth factor project, biochemical, small-molecule microarray, fluorescence 635/667 (AID 1087).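 Further: score merges spot fluorescence at 667nm with spot signal to noise ratio.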 The settings on record: higher = more signal.
For test [11], the system named is PRMT1 (protein arginine N-methyltransferase 1). The experiment in a line: small molecules binding arginine methyltransferase PRMT1 – biochemical, small-molecule microarray, 635 nm fluorescence, primary screen (AID 1088).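 Further: binding of Prmt1 protein to compounds spotted on small-molecule microarray slides.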 The settings on record: higher = more signal.
The nature of test [12]: growth effects on S. cerevisiae YJM789 – YJM789 clinical isolate, OD600, 24 h, basal, primary screen (AID 1089).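 Further: growth of clinical yeast isolate S. cerevisiae YJM 789 seeded 1000 cells per well; test concentration not given here.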 The following applies: higher = more signal, called active from +8 up or from −8 down.
A short description of test [13]: S. pombe growth modifiers, basal conditions – strain 972, OD600, 24 h, no modulator, primary screen (AID 1090).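 Further: basal condition with compound alone and no growth modifier present; test concentration not given here.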 The following applies: S. pombe 972 growth, higher = more signal, called active from +8 up or from −8 down.
A short description of test [14]: budding yeast growth modifiers under rapamycin – strain BY4716, OD600, 96 h, primary screen (AID 1091). Further: test concentration not given here. The settings on record: S. cerevisiae BY4716 + rapamycin, higher = more signal, called active from +8 up or from −8 down.
Test [15] deals with Torsin-1A-interacting protein 2 (Homo sapiens) (UniProt Q8NFQ8). The experiment in a line: small molecules binding lysate-expressed LULL1 – cell lysate, human LULL1 lysate, 635/667 nm fluorescence, primary screen (AID 1092).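 Further: probe is lysate of COS7 cells overexpressing human LULL1; score merges per-feature 667 nm fluorescence with signal-to-noise.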 The settings on record: small-molecule microarray, hLULL1 lysate binding, 635 nm fluorescence; higher = more signal.
Test [16] is described as follows: optical density change of DRC41 E. coli – strain DRC41, OD650, 24 h, E. coli filamentation project, primary screen (AID 1093).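 Further: MC1000 strain lacking acrAB efflux and sulA so SOS filamentation is blocked; test concentration not given here.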 The settings on record: E. coli DRC41 growth, higher = more signal, called active from +8 up or from −8 down.
Test [17] in a line: probe aLefty2 binding to arrayed compounds – biochemical, biotinylated probe, 635/667 nm fluorescence, primary screen (AID 1094).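 Further: score merges spot fluorescence near 667 nm with spot signal-to-noise ratio.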 The settings on record: small-molecule microarray, higher = more signal.
For test [18], the system named is Noggin (protein binding on small-molecule microarray). Briefly: small molecules binding Noggin protein – biochemical, 635/667 nm fluorescence, primary screen (AID 1095).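 Further: score merges 667 nm feature fluorescence with signal to noise over triplicate slides.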 The following applies: 635 nm fluorescence, higher = more signal.
Test [19] has as its target Neurogenic locus notch homolog protein 3 (Homo sapiens) (UniProt Q9UM47). Briefly: small molecules binding NOTCH3 protein – biochemical, 635/667 nm fluorescence, primary screen (AID 1096). The following applies: small-molecule microarray, 635 nm fluorescence, higher = more signal.
Test [20] in a line: probe aEGFR binding to arrayed compounds – biochemical, biotinylated probe, 635/667 nm fluorescence, primary screen (AID 1097).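 Further: probe is a biotinylated anti-EGFR antibody binding compounds printed on slides; score combines fluorescence near 667 nm and signal to noise of each spot.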 The following applies: small-molecule microarray, higher = more signal.

Torsin-1A-interacting protein 2 (Homo sapiens), sequence (Q8NFQ8 whole entry, looked up): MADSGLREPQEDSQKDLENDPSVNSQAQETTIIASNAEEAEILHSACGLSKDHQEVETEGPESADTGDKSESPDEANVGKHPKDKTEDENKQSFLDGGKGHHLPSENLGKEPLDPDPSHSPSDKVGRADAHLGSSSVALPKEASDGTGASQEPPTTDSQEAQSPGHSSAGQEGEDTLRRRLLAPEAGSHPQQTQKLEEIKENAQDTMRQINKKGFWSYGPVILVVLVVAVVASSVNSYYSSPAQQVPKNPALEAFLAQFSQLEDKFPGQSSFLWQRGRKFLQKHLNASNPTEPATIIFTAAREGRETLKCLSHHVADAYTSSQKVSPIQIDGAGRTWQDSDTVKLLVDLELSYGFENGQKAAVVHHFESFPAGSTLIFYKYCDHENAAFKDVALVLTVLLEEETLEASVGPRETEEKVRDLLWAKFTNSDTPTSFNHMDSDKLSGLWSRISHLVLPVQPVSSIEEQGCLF
Pro-neuregulin-1, membrane-bound isoform (Homo sapiens), sequence (Q02297 whole entry, looked up, the tested form may be a part, canonical isoform): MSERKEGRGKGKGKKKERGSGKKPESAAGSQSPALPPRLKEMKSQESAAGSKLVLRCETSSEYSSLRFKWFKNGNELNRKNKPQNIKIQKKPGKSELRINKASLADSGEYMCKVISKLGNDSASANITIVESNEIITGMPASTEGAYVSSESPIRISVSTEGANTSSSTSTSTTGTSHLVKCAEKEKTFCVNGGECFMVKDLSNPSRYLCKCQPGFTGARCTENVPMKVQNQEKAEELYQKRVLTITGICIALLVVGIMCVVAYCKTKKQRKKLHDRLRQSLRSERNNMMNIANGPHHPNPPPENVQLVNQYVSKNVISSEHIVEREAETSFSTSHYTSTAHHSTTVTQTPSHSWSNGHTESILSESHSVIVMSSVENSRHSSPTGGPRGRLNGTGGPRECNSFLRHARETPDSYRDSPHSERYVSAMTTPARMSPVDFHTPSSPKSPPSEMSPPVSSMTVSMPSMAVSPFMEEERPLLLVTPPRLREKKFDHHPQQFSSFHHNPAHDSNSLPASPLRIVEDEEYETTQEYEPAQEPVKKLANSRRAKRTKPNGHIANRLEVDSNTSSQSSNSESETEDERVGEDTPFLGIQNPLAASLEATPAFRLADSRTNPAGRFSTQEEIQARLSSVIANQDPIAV
Neurogenic locus notch homolog protein 3 (Homo sapiens), sequence (Q9UM47 whole entry, looked up): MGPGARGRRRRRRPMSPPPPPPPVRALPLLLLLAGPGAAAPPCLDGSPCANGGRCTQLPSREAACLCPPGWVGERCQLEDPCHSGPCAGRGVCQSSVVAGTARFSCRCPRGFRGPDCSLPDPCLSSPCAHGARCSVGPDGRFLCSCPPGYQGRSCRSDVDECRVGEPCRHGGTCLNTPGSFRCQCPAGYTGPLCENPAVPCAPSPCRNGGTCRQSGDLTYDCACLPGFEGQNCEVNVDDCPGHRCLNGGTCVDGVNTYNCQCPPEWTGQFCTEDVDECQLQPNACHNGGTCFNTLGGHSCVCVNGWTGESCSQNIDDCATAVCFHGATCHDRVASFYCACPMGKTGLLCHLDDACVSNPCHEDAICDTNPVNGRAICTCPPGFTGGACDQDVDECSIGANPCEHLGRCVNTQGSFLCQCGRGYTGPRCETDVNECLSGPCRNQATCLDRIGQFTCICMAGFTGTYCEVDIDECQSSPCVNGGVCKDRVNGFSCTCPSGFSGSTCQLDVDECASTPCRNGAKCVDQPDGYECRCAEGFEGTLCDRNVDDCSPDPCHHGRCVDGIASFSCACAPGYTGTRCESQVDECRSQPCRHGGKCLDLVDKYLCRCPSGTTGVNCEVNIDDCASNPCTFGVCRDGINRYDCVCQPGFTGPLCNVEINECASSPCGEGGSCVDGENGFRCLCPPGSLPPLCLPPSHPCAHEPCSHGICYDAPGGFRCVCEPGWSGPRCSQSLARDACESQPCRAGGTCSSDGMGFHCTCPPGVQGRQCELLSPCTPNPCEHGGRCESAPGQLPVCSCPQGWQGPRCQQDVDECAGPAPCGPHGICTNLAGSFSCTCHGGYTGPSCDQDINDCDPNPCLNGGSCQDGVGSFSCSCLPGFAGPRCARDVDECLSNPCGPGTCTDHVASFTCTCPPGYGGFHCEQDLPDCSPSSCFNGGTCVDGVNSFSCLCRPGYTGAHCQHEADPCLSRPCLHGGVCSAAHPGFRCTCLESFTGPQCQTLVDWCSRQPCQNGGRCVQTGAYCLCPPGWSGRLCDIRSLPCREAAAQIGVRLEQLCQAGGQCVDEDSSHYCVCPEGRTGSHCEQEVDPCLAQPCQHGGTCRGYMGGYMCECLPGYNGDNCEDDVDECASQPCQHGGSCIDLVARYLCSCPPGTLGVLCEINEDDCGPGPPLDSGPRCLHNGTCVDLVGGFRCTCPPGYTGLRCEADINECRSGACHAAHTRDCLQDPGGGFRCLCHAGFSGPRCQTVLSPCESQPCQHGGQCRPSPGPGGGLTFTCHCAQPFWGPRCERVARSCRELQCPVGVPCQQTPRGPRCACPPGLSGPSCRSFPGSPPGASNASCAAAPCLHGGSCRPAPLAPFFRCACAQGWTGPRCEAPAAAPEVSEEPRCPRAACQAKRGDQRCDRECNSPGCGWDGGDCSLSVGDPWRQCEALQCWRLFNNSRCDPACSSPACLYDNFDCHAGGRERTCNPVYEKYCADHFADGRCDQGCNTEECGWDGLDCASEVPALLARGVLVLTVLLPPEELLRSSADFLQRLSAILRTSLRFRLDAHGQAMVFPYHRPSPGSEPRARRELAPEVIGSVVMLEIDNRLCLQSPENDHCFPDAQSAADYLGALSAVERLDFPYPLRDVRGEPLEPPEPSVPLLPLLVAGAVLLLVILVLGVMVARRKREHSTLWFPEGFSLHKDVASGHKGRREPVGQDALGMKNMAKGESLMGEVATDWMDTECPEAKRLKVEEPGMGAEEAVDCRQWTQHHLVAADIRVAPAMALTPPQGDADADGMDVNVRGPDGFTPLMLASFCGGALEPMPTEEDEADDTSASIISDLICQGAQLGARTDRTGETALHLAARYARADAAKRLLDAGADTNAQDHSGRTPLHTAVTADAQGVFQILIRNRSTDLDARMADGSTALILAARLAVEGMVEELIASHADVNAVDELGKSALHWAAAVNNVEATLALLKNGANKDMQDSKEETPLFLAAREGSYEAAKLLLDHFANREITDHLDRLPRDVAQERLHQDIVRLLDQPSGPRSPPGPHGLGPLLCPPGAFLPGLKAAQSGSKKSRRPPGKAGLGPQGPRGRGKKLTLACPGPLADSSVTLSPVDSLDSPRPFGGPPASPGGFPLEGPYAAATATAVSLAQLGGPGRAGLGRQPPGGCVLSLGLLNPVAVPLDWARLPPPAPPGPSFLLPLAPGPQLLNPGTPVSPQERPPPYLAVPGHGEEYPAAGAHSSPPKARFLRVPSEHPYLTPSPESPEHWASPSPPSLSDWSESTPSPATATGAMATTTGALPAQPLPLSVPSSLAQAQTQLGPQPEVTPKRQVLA

For `CCOC(=O)CCN1C(=O)[C@H]2[C@H]3[C@H](O)[C@H](O)CC(=NOCC(C)C)[C@@H]3CC[C@H]2C1=O`, the composite z-score in test [1] was -0.784; in [2], 1.88; in test [3], -0.234; in test [4], -1.05; in test [5] it was -0.567; in test [6] it was -0.849. In addition, the composite z-score in test [7] was 0.296; in test [9] it was -0.595; in [10], -0.0994; in test [11], 0.868; in test [15], -0.953; in test [17], -0.0956. Besides, the composite z-score is 1.39 in test [18], -0.321 in test [19] and 0.163 in [20]. Besides, the z-score is -0.398 (inactive) in [8]; -0.535 (inactive) in test [12]; -0.219 (inactive) in [13]; -0.629 (inactive) in test [14]; -0.127 (inactive) in test [16].
With `O=C(NCCC[N+]1=CC=NC1c1ccccc1)N1CCCc2nc(-c3ccc(Br)cc3)ccc21` (stereo not given), the composite z-score is -0.265 in test [1]; -0.14 in test [2]; -0.107 in [3]; 0.345 in test [4]; 0.576 in test [5]; 1.21 in test [6]. Besides, the composite z-score in test [7] is 0.97; in test [9] it was 0.944; in [10], 0.0373; in test [11], -0.476; in [15] it was 0.0594; in test [17], -0.0616. Besides, the figures for the composite z-score in [18], in test [19] and in [20] were 0.232, -0.378 and -0.0183, respectively. Moreover, the z-score is 0.88 (inactive) in [8]; -0.435 (inactive) in test [12]; -1.69 (inactive) in test [13]; 0.763 (inactive) in test [14]; 2.39 (inactive) in test [16].
`CCOC(=O)CCN1C(=O)[C@H]2[C@H]3[C@H](O)[C@H](O)CC(=NOCC=C(C)CCC=C(C)C)[C@@H]3CC[C@H]2C1=O`: the composite z-score is 0.149 in test [1]; 1.13 in test [2]; -0.133 in test [3]; 0.84 in [4]; 0.845 in test [5]; 0.258 in test [6]. The composite z-score in [7] is 0.658; in [9], 0.42; in test [10], 0.0515; in test [11], 0.316; in test [15] it was 1.01; in test [17], -0.197. Moreover, the figures for the composite z-score in test [18], in test [19] and in test [20] were 0.742, 0.808 and -0.0415, respectively. The z-score in test [8] was -0.594 (inactive); in test [12], -1.28 (inactive); in [13], 0.237 (inactive); in test [14] it was -0.44 (inactive); in test [16] it was 6.79 (inactive).
Take `CC=CC1=C(CO)[C@H](O)[C@H]2O[C@H]2[C@@H]1O`: the composite z-score is -0.267 in test [1]; 0.112 in [2]; -0.0425 in test [3]; 0.192 in test [4]; 0.486 in test [5]; -0.356 in test [6]. Further, the composite z-score is 0.592 in [7]; 0.133 in test [9]; 0.154 in test [10]; 0.028 in [11]; 0.0048 in [15]; -0.221 in [17]. Also, the composite z-score in [18] was 0.59; in [19], 0.429; in test [20], -0.128. Also, the z-score was 0.746 (inactive) in test [8]; 0.285 (inactive) in test [12]; 1.03 (inactive) in test [13]; -0.258 (inactive) in test [14]; 0.712 (inactive) in [16].
Regarding `COC(=O)[C@H](C)NC(=O)CCC1CC(OC(=O)NCCc2ccc(F)cc2)CC2(CCCC(COC(=O)NCc3ccccc3)O2)O1` (stereo not given in full), the composite z-score in test [1] is -0.749; in test [2] it was -0.126; in test [3], 0.0002; in [4], 0.677; in test [5], 1.06; in [6] it was 0.648. For the same compound, the composite z-score in test [7] is 0.964; in test [9], 0.65; in test [10] it was -0.305; in test [11], 1.53; in [15], 1.92; in [17] it was -0.0898. Also, the composite z-score in test [18] is 0.55; in test [19] it was 1.1; in test [20], -0.0314. For the same compound, the z-score in [8] is 1.61 (inactive); in [12], 0.59 (inactive); in [13], 1.04 (inactive); in test [14], 0.932 (inactive); in test [16] it was -0.755 (inactive).
As to `O=C1C=C[C@@H](O)[C@@H]2[C@@H]3C(=O)N(Cc4ccc5c(c4)OCO5)C(=O)[C@@H]3CC[C@@H]12`, the composite z-score in test [1] was -0.624; in [2], -0.0026; in test [3] it was -0.0925; in test [4], 0.28; in [5] it was 0.628; in test [6], 0.199. In addition, the composite z-score in test [7] was 0.764; in test [9] it was 0.233; in test [10], 0.0722; in test [11], -0.846; in [15], 0.221; in test [17] it was -0.116. The figures for the composite z-score in test [18], in test [19] and in [20] were 0.652, 0.676 and -0.0731, respectively. Also, the z-score in [8] is 0.189 (inactive); in [12] it was 0.564 (inactive); in test [13] it was -0.681 (inactive); in test [14] it was 0.621 (inactive); in [16] it was 0.446 (inactive).
